Drawing on PubChem BioAssay (EPA / NIEHS), this text covers outcome and AC50 for 24 compounds.

Assay [1] addresses rat Glutamate, NMDA Agonist Site (GluNMDA), Grin1 (gene 24408) (UniProt P35439). The assay is described as follows: NVS_LGIC_rGluNMDA_Agonist: NovaScreen (NVS) Ligand-Gated Ion Channel Assay for rat Glutamate, NMDA Agonist Site (GluNMDA) (AID 2283327). A digest of the protocol: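 Radioligand displacement at the agonist site on rat forebrain membrane preparations, read by filter scintillation after 1 h. Chemicals were first run at 25 uM in duplicate; those passing threshold were titrated to a 50 uM maximum.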

Assay [2] has as its target human Peripheral-type Benzodiazepine Receptor (PBR), TSPO (gene 706) (UniProt P30536). Description: NVS_MP_hPBR: NovaScreen (NVS) Membrane Protein Assay for human Peripheral-type Benzodiazepine Receptor (PBR) (AID 2283331).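 Note: hits reduce radioligand binding relative to DMSO baseline.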 A digest of the protocol: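 Using human colon-derived membranes, this one-endpoint binding test reads radioligand loss by scintillation after 1 h. Screening started at 25 uM in duplicate, with positive and negative controls on every plate, and actives moved to dose series.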

For assay [3], the target named is human Androgen Receptor (AR), AR (gene 367) (UniProt P10275). The assay is described as follows: NVS_NR_hAR: NovaScreen (NVS) Nuclear Receptor Binding Assay for human Androgen Receptor (AR) (AID 2283332). A digest of the protocol: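 Actives from a duplicate 25 uM single-point screen went on to concentration series. Read-out after 20 h was scintillation counting of displaced radioligand in LnCAP extract, with DMSO as baseline.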
Sequence of human Androgen Receptor (AR), AR (gene 367) (P10275 whole entry, looked up): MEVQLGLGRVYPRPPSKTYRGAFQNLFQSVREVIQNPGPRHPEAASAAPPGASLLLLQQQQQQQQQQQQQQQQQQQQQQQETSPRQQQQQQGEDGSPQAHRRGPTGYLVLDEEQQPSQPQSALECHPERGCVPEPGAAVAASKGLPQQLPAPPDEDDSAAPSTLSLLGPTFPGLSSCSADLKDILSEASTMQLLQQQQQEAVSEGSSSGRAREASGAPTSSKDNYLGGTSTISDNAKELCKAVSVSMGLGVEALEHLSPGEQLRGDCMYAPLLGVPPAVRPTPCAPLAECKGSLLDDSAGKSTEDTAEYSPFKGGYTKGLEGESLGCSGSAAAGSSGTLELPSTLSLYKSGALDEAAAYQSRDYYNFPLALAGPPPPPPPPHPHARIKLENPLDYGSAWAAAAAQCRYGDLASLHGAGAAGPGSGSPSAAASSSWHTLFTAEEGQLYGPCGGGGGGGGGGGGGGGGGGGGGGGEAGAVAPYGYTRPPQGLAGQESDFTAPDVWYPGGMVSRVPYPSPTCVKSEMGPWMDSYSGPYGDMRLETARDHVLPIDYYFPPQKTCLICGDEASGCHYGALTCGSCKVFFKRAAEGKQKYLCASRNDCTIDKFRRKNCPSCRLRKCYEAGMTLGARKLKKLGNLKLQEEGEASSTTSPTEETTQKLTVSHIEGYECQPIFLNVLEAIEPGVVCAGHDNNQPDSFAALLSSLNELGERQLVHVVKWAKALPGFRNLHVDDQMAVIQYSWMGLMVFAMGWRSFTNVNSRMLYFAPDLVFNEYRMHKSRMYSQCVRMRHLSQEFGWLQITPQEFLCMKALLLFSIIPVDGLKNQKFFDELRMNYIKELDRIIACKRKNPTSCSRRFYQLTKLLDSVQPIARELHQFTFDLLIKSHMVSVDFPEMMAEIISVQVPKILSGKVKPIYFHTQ

Assay [4] concerns the target Glutamate receptor ionotropic, kainate 1 (Rattus norvegicus) (UniProt P22756). The assay is described as follows: NVS_IC_rKAR: NovaScreen (NVS) Ion Channel Assay for rat Kainic Acid Receptors (KAR) (AID 2283334; active = hit-call score of the fitted dose curve at least 0.9, where 1 is the maximum; inactive = score below 0.9). A digest of the protocol:
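Rat forebrain membrane preparation incubated 1 h with radioligand and test chemical; bound signal read by filtration and scintillation. Single-concentration screen at 25 uM, then concentration series to 50 uM maximum.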

Assay [5] addresses rat Peripheral-type Benzodiazepine Receptor (PBR), Tspo (gene 24230) (UniProt P16257). The assay is described as follows: NVS_MP_rPBR: NovaScreen (NVS) Membrane Protein Assay for rat Peripheral-type Benzodiazepine Receptor (PBR) (AID 2283335). In a few lines:
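Competitive displacement of specific radioligand from rat kidney membrane PBR, read by filtration and scintillation after 1 h. Compounds first tested at 25 uM in duplicate, then in concentration series; signal loss relative to DMSO.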

In assay [6] the target is bovine Gamma-Aminobutyric Acid Type A Receptor Agonist (GABAR Agonist), GABRA1 (gene 780973) (UniProt P08219). The assay is described as follows: NVS_LGIC_bGABAR_Agonist: NovaScreen (NVS) Ligand-Gated Ion Channel Assay for bovine Gamma-Aminobutyric Acid Type A Receptor Agonist (GABAR Agonist) (AID 2283338). In a few lines: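 Radioligand binding to bovine cerebellar membranes in agonist format, read by filter-based scintillation counting after 1 h. Primary screen in duplicate at 25 uM, with actives followed in concentration series. Gain of signal versus DMSO.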
Sequence of bovine Gamma-Aminobutyric Acid Type A Receptor Agonist (GABAR Agonist), GABRA1 (gene 780973) (P08219 whole entry, looked up): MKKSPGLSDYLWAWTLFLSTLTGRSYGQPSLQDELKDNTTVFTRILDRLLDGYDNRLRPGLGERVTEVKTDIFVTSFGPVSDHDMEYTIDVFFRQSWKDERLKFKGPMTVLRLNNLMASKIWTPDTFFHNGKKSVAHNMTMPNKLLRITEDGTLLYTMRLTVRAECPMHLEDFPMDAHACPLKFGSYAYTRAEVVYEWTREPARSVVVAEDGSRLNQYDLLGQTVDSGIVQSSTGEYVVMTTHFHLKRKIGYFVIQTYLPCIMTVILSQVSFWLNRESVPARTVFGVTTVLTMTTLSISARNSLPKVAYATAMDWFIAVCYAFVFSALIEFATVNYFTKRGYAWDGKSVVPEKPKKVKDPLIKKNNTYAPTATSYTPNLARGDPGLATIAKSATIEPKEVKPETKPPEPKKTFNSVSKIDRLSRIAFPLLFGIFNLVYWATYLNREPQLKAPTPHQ

The subject of assay [7] is NCBI gene 100848466. Description: NVS_NR_bPR: NovaScreen (NVS) Nuclear Receptor Binding Assay for bovine Progextron Receptor (PR) (AID 2283343).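 For AC50: actives lower bound radioligand signal below DMSO meaning displacement of the label.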 A digest of the protocol: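 Steps: bovine uterine membranes were dosed with chemical alongside radioligand, incubated 18 hours, then radiodetected by scintillation counting. Initial testing used 25 uM in duplicate; confirmed actives were rerun as concentration series.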

Assay [8] has as its target human Constitutive Androstane Receptor (CAR), NR1I3 (gene 9970) (UniProt Q14994). The assay is described as follows: NVS_NR_hCAR_Antagonist: NovaScreen (NVS) Nuclear Receptor Binding Assay for human Constitutive Androstane Receptor Antagonism (CAR) (AID 2283344). In a few lines: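 Single 25 uM duplicate primary screen, with concentration-series follow-up on actives. Cell-free binding format run in antagonist mode, TR-FRET signal taken 1 h post-dose; activity is signal loss relative to DMSO.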

In assay [9] the target is chimpanzee Androgen Receptor (AR), AR (gene 747460) (UniProt O97775). Description: NVS_NR_cAR: NovaScreen (NVS) Nuclear Receptor Binding Assay for chimpanzee Androgen Receptor (AR) (AID 2283346). In a few lines: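 Cell-free radioligand displacement using receptor protein extracted from Sf9/Sf21 cells; bound radioligand measured by scintillation counting 72 hours after chemical dosing. Loss of signal versus DMSO baseline indicates binding; primary screen single-concentration in duplicate at 25 uM, actives followed in concentration series.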
Sequence of chimpanzee Androgen Receptor (AR), AR (gene 747460) (O97775 whole entry, looked up): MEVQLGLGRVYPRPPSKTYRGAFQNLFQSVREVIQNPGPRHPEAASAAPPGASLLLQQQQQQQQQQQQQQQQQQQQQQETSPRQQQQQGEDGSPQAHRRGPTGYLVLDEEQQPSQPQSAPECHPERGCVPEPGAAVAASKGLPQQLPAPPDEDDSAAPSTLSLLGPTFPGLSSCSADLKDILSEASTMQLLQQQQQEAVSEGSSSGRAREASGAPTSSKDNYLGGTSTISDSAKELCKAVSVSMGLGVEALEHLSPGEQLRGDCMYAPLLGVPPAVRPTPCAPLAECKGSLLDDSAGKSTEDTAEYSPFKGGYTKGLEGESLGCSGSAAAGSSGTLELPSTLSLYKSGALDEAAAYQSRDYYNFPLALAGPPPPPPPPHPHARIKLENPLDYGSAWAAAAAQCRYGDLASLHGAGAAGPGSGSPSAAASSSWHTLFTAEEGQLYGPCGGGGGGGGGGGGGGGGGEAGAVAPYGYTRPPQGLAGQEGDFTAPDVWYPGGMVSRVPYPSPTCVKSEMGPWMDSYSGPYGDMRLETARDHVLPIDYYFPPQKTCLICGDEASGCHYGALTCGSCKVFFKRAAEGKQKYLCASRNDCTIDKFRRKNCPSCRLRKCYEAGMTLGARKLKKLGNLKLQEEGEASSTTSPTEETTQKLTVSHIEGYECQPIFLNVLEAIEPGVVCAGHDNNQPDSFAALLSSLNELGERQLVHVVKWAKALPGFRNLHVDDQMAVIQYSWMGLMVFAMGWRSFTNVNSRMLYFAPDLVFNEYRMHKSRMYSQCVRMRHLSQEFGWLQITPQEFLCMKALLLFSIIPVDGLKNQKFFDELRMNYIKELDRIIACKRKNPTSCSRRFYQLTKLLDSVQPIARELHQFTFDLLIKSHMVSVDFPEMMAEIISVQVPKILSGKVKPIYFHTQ

Assay [10] addresses bovine Estrogen Receptor (ER), ESR1 (gene 407238) (UniProt P49884). The assay is described as follows: NVS_NR_bER: NovaScreen (NVS) Nuclear Receptor Binding Assay for bovine Estrogen Receptor (ER) (AID 2283345).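 Note: actives lower the bound radioligand count which means they displace the ER ligand.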 A digest of the protocol: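 Cell-free radioligand binding with receptor from bovine uterine membranes, read by scintillation counting 18 h after dosing. Loss of specific binding was scored against DMSO; primary screen at 25 uM in duplicate, actives then run as concentration series.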

Assay [11] has as its target Voltage-gated inwardly rectifying potassium channel KCNH2 (Homo sapiens) (UniProt Q12809). Description: NVS_IC_hKhERGCh: NovaScreen (NVS) Ion Channel Assay for human Potassium Channel ERG (KhERGCh) (AID 2283333). In a few lines: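 Membranes from CHO cells expressing human ERG; displacement of radioligand measured by filtration and scintillation after 0.75 h. Single-concentration duplicate screen at 25 uM, then concentration-response for actives; DMSO baseline.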

In assay [12] the target is Small conductance calcium-activated potassium channel protein 1 (Rattus norvegicus) (UniProt P70606). Description: NVS_IC_rKCaCh: NovaScreen (NVS) Ion Channel Assay for rat Potassium Channel, Ca2+ Act., VI (KCaCh) (AID 2283336). A digest of the protocol: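 Filter-based scintillation counting of radioligand bound to rat forebrain membrane preparations, measured 1 h after compound addition. Primary screen used 25 uM in duplicate, with concentration-response follow-up; signal decrease relative to DMSO marks activity.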

Where “and” joins values, the source holds several entries; their conditions need not be identical. Identical values can stand only once. Results filed as inconclusive are left out. Some structures have more than one record in an assay (separate samples or runs), and their calls can disagree. Calls of active or inactive are those of the source. Rule for the calls, unless noted: active = hit-call score of the fitted dose curve at least 0.9, where 1 is the maximum; inconclusive = response in the unintended direction; inactive = score below 0.9.

Sequence of rat Peripheral-type Benzodiazepine Receptor (PBR), Tspo (gene 24230) (P16257 whole entry, looked up): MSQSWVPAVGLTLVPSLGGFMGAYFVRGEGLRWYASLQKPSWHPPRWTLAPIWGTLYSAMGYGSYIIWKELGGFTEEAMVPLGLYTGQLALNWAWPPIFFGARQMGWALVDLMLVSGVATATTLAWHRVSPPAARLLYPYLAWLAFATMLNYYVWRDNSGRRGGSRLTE
Sequence of human Constitutive Androstane Receptor (CAR), NR1I3 (gene 9970) (Q14994 whole entry, looked up): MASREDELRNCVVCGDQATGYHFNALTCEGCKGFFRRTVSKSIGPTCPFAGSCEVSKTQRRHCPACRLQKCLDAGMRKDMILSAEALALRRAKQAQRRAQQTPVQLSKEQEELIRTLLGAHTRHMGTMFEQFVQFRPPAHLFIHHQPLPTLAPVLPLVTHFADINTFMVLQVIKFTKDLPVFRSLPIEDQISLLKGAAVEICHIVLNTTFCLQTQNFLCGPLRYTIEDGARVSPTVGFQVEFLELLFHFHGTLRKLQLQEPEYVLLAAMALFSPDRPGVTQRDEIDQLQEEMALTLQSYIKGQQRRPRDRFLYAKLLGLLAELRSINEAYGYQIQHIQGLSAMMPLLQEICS
Sequence of bovine Estrogen Receptor (ER), ESR1 (gene 407238) (P49884 whole entry, looked up): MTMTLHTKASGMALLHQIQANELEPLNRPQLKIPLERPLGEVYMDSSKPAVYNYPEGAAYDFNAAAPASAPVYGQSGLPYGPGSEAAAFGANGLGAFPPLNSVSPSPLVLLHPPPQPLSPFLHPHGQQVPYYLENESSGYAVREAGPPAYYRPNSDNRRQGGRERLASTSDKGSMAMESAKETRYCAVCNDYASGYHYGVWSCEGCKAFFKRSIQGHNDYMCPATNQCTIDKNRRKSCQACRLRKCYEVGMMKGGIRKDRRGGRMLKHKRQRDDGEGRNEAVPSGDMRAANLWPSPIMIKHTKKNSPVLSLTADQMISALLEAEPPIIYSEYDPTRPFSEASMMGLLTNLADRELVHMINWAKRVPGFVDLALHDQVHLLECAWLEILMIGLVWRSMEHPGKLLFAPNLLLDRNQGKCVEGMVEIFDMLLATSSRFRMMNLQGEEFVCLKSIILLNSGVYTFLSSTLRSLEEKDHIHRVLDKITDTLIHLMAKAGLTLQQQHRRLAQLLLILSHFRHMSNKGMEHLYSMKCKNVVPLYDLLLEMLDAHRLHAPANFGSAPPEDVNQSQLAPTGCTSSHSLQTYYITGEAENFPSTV
Sequence of human Peripheral-type Benzodiazepine Receptor (PBR), TSPO (gene 706) (P30536 whole entry, looked up): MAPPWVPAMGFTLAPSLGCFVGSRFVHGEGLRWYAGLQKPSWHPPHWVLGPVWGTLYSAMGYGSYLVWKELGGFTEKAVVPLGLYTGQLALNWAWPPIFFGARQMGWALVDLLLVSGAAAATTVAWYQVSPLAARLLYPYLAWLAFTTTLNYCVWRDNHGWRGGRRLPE
Sequence of Voltage-gated inwardly rectifying potassium channel KCNH2 (Homo sapiens) (Q12809 whole entry, looked up): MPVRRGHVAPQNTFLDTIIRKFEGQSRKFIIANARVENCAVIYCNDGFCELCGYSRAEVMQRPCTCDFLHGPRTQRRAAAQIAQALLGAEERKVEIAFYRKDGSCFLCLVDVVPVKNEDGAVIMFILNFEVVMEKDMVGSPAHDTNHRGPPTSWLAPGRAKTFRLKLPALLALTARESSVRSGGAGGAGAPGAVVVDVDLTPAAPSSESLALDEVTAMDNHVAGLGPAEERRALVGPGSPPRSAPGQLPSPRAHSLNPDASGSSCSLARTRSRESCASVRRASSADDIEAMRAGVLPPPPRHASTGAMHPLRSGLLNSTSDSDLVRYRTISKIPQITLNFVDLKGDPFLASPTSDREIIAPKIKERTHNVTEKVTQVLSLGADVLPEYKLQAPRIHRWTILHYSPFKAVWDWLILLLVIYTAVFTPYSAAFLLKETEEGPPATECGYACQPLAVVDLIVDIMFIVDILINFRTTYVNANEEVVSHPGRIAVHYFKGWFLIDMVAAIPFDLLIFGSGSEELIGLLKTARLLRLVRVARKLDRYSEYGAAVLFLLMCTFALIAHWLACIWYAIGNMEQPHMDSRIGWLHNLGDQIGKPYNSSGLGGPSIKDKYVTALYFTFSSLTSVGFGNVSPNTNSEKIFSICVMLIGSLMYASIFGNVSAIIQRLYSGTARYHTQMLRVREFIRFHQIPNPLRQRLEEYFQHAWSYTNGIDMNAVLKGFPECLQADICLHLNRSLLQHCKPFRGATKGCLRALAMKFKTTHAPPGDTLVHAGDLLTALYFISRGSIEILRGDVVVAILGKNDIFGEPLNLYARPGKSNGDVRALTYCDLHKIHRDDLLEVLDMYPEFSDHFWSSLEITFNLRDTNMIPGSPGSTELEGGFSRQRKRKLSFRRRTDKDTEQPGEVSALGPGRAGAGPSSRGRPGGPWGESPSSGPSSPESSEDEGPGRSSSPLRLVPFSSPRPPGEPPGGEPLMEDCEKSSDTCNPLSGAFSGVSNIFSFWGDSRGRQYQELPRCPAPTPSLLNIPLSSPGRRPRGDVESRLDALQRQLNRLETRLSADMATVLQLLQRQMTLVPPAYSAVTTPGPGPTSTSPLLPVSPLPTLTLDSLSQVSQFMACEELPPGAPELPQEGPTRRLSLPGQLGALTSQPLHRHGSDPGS

Consider `Oc1ccc(Cl)cc1Cc1ccccc1`, for which the compound was classed as inactive in assay [1], in [4], in [5], in assay [6] and in assay [8]. Further, the half-maximal activity concentration (AC50) (commonly the concentration giving half of the maximal activity seen) in assay [2] was 17.1 µM (active) [middle of 7 runs]; in assay [3], 7.84 µM (active) [middle of 6 runs]; in assay [5] it was 11 µM (active) and 9.89 µM (active) and 8.7 µM (active); in assay [7], 12.9 µM (active) [middle of 6 runs]; in assay [8], 9.68 µM (active) and 25.2 µM (active) and 25 µM (active); in assay [9], 15.3 µM (active) and 15.7 µM (active) and 19.7 µM (active).
In the case of `CCC(C)(NC(=O)c1cc(Cl)c(C)c(Cl)c1)C(=O)CCl` (stereo unspecified), the half-maximal activity concentration (AC50) in assay [2] is 25 µM (active); in [5], 0.0105 µM (active).
Consider `O=C1c2ccccc2C(=O)N1SC(Cl)(Cl)Cl`, for which the compound was called inactive in assay [5], in assay [8] and in assay [10].
In the case of `CC(C)(C)C(O)/C(=C\c1ccc(Cl)cc1Cl)n1cncn1` (stereo unspecified), the result in assay [7] and in assay [10] was inactive. Besides, the AC50 in assay [9] is 1.51 µM (active).
`CNC(=O)/C=C(\C)OP(=O)(OC)OC`: the compound was classed as inactive in assay [8].
Consider `N#Cc1c(Cl)c(Cl)c(Cl)c(C#N)c1Cl`, for which, in assay [2], the half-maximal activity concentration (AC50) is 9.01 µM (active). The outcome in assay [7], in assay [8], in assay [10] and in assay [9] was inactive.
As for `Cc1cc(C)nc(NC(=O)NS(=O)(=O)c2ccccc2C(=O)OC2COC2)n1`, the call in assay [11] and in assay [8] was inactive.
Regarding `COC(=O)c1ccccc1S(=O)(=O)NC(=O)N(C)c1nc(C)nc(OC)n1`, the compound was classed as inactive in [10].
As to `O=C(O)C(F)(F)C(F)(F)C(F)(F)C(F)(F)C(F)(F)C(F)(F)C(F)(F)F`, the result in [7] was inactive.
For `CNC(=O)Oc1ccccc1OC(C)C`, the compound was classed as inactive in assay [8] and in [10].
`COc1cc(OC)nc(NC(=O)NS(=O)(=O)c2cc(NC=O)ccc2C(=O)N(C)C)n1`: the outcome in assay [11] was inactive.
For `CC1(C)C(C=C(Cl)Cl)C1C(=O)OC(C#N)c1ccc(F)c(Oc2ccccc2)c1` (stereo unspecified), the call in [2], in assay [7], in [8] and in assay [10] was inactive. Also, the concentration at half-maximal activity (AC50) in assay [5] was 10.8 µM (active).
Regarding `CCOc1nc(NC)nc(NC(=O)NS(=O)(=O)c2ccccc2C(=O)OC)n1`, the compound was called inactive in assay [3], in assay [8] and in [10].
On to `N#CN`, for which the result in assay [12] was inactive.
For the compound `CC(C)(C)C(O)C(Oc1ccc(Cl)cc1)n1cncn1` (stereo unspecified), the compound was called inactive in [2], in assay [5] and in assay [8]. Besides, the AC50 was 39.8 µM (active) in [7]; 19.6 µM (active) and 25 µM (active) and 20.5 µM (active) in assay [9].
For `COC(=O)c1ccccc1CS(=O)(=O)NC(=O)Nc1nc(OC)cc(OC)n1`, the outcome in [10] was inactive.
With `[2H]C1([2H])[n+]2ccccc2-c2cccc[n+]2C1([2H])[2H]`, in [6], the result was inactive.
Turning to `COP(=S)(OC)Oc1ccc(SC)c(C)c1`, the AC50 in assay [2] was 17.4 µM (active); in [5] it was 4.64 µM (active); in assay [7] it was 16.3 µM (active). In addition, the compound was classed as inactive in [10].
Take `O=S1OCC2C(CO1)C1(Cl)C(Cl)=C(Cl)C2(Cl)C1(Cl)Cl` (stereo unspecified): the outcome in assay [2], in [5] and in assay [8] was inactive.
In the case of `O=C(O)CCCOc1ccc(Cl)cc1Cl`, the outcome in [2], in assay [5] and in [8] was inactive.
As for `C[C@H]1[C@H](c2ccc(Cl)cc2)SC(=O)N1C(=O)NC1CCCCC1`, the compound was classed as inactive in [7].
On to `COc1nn(CSP(=S)(OC)OC)c(=O)s1`, for which the call in assay [2] and in assay [7] was inactive. Further, the AC50 is 13.1 µM (active) in [5] and 18.3 µM (active) in assay [8].
With `CCCN(CCC)c1c([N+](=O)[O-])cc(C(F)(F)F)cc1[N+](=O)[O-]`, the call in assay [3] and in assay [8] was inactive. The concentration at half-maximal activity (AC50) in assay [5] was 16.5 µM (active).
For the compound `COP(=S)(OC)Oc1ccc([N+](=O)[O-])cc1`, the AC50 was 19.5 µM (active) in assay [2], 15.7 µM (active) in [5], 7.33 µM (active) in [7] and 14.6 µM (active) in assay [9]. Moreover, in [8], the result was inactive.
